# Assay outcomes (PubChem)
# Rows were chosen to be rich in hits. Some 4% of all compounds tested hit in one or more screens of this group.
# KKLEB cytotox – CF airway cell cytotoxicity counter-screen | KKLEB CF airway cells viability, ATPlite luminescence, overnight; stronger effect = lower value; cells stimulated with P. aeruginosa culture filtrate | activity change (cytotoxicity), % at 5 µM | 0.36% of 360,000 active | AID 602141;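 active means corrected activity change at or below -50% at 5 µM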
# TWEAK-Fn14 inh – inhibitors of TWEAK-Fn14 interaction signaling; AID 1159606; inhibition, % at 10 µM; 2% of 360,000 active; TWEAK-stimulated Fn14 reporter cells, luciferase luminescence, 8 h; in the data active means inhibition above about 50%
# HIF-2a block – blocks HIF-2a reporter activity; 786-0 RCC cells HIF-2a reporter, luciferase luminescence, overnight; inhibition, % at 18.8 µM; AID 624352; 0.72% of 360,000 active;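 active means inhibition of the luminescence signal of 40% or more relative to plate controls, in a single-dose primary screen at 18.75 µM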
# TROY NFkB inh – inhibitors of TROY-dependent NF-kB signaling | Q293 LMP1-TROYcd NF-kB luciferase reporter, 4 h | inhibition, % at 10 µM | 0.98% of 360,000 active | AID 1347056;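 active means compounds whose plate-normalised and pattern-corrected inhibition of the luciferase reporter signal at the single screening dose is 50% or more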
# Peg3 prom inh – reduces Peg3 promoter-driven luciferase expression in HeLa; AID 588405; HeLa PEG-Prom luciferase reporter, luminescence, overnight; 1.7% of 360,000 active; inhibition, % at 20 µM;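 active means inhibition of at least 50% at 20 µM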
# CF NFkB block – blocks PAF-induced NF-kB reporter in cystic fibrosis cells | KKLEB NF-kB-GFP reporter, GFP fluorescence overnight | inhibition, % at 5 µM | 0.86% of 360,000 active | AID 588850;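 active means at least 50% inhibition at 5 µM, scaled per plate between neutral and stimulator controls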;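 further: PAF is a Pseudomonas aeruginosa culture filtrate used as stimulus; plate controls were PAF-stimulated DMSO wells for no effect and unstimulated DMSO wells for full effect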
# CF NFkB inh conf – confirmation of cystic fibrosis induced NF-kB inhibitors | KKLEB CF airway cells, PAF-induced NF-kB-GFP fluorescence, overnight | 64% of 1,300 active | AID 602472 | inhibition, % at 5 µM | shares compounds with CF NFkB block; in the data active means inhibition above about 40%;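 further: stimulus PAF is a Pseudomonas aeruginosa filtrate and not platelet activating factor; plate controls were DMSO wells with stimulus for no effect and unstimulated DMSO wells for full effect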
# Starred values were filed as active, the others as inactive; / = not tested or not shown.
SMILES,KKLEB cytotox,TWEAK-Fn14 inh,HIF-2a block,TROY NFkB inh,Peg3 prom inh,CF NFkB block,CF NFkB inh conf
Nc1cccc2c1C(=O)N(C(=O)/C=C/c1cccc(F)c1)C2=O,-9,70*,14,0,80*,52*,-11
COCCCN=C1NN=C(c2cc(C)n(-c3ccccc3)c2C)CS1,-11,28,-17,12,-142,16,/
CCOC(=O)N1CCN(S(=O)(=O)N2CCCC(C(=O)NCc3ccccc3OC)C2)CC1 (configuration not stated),9,-1,6,-22,11,8,/
Cc1[nH]n(-c2ccccc2)c(=O)c1/C=N/NC(=O)c1ccc(O)cc1O,-11,-27,-13,-23,-10,21,/
CCc1ccc(C2NC(c3ccc(CC)cc3)C([N+](=O)[O-])C(C)(C)C2[N+](=O)[O-])cc1 (configuration not stated),-3,14,10,-23,15,4,/
O=C(CN1C(=O)C2C3C=CC(C3)C2C1=O)Nc1ccc(F)cc1 (configuration not stated),8,-4,11,1,5,1,/
Nc1nccc(SCc2ccc(Cl)cc2Cl)n1,-15,57*,-34,18,11,57*,55*
O=c1oc2ccc(Br)cc2cc1S(=O)(=O)c1ccc(F)cc1,-7,91*,-21,17,50*,58*,22
CSc1nc(-c2ccccc2)nn1C(=O)c1ccc(C)cc1,-2,26,-48,-1,-37,2,/
N#C/C(=C\c1ccc(F)c(F)c1)C(=O)NC1CCCCC1,-18,36,28,-28,8,52*,16
N#CSCC(=O)c1cccc2ccccc12,-35,5,20,30,32,55*,54*
O=C(Nc1ccc2c(c1)OCCO2)c1cc(-c2ccccn2)nc2ccc(Br)cc12,-32,29,7,30,9,62*,56*
O=C(/C=C/c1ccccc1[N+](=O)[O-])N1CCOCC1,-44,19,19,-15,11,70*,-2
COC(=O)C1=C(C)NC(C)=C(C(=O)OCC(C)C)C1c1ccccc1[N+](=O)[O-] (configuration not stated),-1,47,25,33,33,83*,58*
CSc1ccc(/C=C(\C#N)C(=O)NC2CCCCC2C)cc1 (configuration not stated),-29,35,-2,-11,-18,53*,17
C/C(=C\[C@@H](NP(=O)(c1ccccc1)c1ccccc1)c1ccccc1)CO[Si](c1ccccc1)(c1ccccc1)C(C)(C)C,-33,1,3,-16,17,54*,31
COc1ccc(CC(N)c2csc(Nc3ccccn3)n2)cc1 (configuration not stated),-13,-15,-38,0,-33,-2,/
CC1(NC(=O)Nc2cccc(Br)c2)CCS(=O)(=O)C1 (configuration not stated),11,7,7,5,-3,-11,/
O=C(COc1ncnc2sccc12)Nc1cccc(S(=O)(=O)N2CCOCC2)c1,-3,-30,1,-14,1,-3,/
Cc1nn(-c2ccccc2)c(N2CCCC2)c1/C=N/NC(=O)c1cc(-c2ccccc2)nc2ccccc12,-8,21,20,9,55*,55*,66*
CC1(C)CC(NC2C3CC4CC(C3)CC2C4)CC(C)(C)N1 (configuration not stated),-4,-7,9,-3,-27,5,/
COc1ccc(/C=C/C(=O)c2ccc([N+](=O)[O-])o2)cc1,-19,54*,-19,-4,101*,51*,-203
Cc1ncc(CO)c2c1Oc1nc(-c3ccccc3F)nc(SCC(=O)N(C)c3ccccc3)c1C2,-28,47,25,46,85*,94*,96*
O=C(O)/C=C(/c1ccccc1)C(F)(F)F,-2,-14,22,-7,5,4,/
Cc1cccn2c(CN(C)CC3CCCCO3)c(C(=O)N3CCCCC3)nc12 (configuration not stated),3,-3,22,3,14,2,/
SMILES,KKLEB cytotox,TWEAK-Fn14 inh,HIF-2a block,TROY NFkB inh,Peg3 prom inh,CF NFkB block,CF NFkB inh conf
COc1cc(OC)cc(-c2c(C#Cc3ccsc3)c3cc(-c4cccc5[nH]cc(C=O)c45)ccc3n2C)c1,-14,9,-42,4,54*,73*,-33
O=[N+]([O-])c1ccc(-n2nnnc2-c2ccccc2)c([N+](=O)[O-])c1,-23,87*,17,17,12,68*,-69
COc1cccc(CNC(=O)CCn2ccc3cc(S(=O)(=O)N4CCCC4)ccc32)c1,1,6,2,9,-1,-10,/
Cc1ccc2occ(/C=N/NC(=O)c3ccccc3Br)c(=O)c2c1,1,71*,34,40,29,57*,57*
Cc1ccc(-c2cc(C(=O)N/N=C/c3c(C)nn(-c4ccccc4)c3C)[nH]n2)cc1,-32,40,3,14,-4,50*,84*
CC[C@@]1(c2ccccc2OC)C(=O)N(C(=O)OC)N1C(=O)OC,-21,19,16,10,17,36,/
COc1ccc(-c2cn[nH]c2-c2ccc(OC)cc2O)cc1,-5,78*,9,43,28,72*,80*
CCCCCOc1ccc(NC(=O)C2OC3OC(C)(C)OC3C3OC(C)(C)OC23)cc1 (configuration not stated),-16,0,12,-15,13,-13,/
Cc1ccc2c(c1Br)/C(=N/N1C(=O)c3ccccc3C1=O)C(=O)N2,-5,-17,19,-13,7,4,/
COc1ccc(C2CNC(=O)C2)cc1OC1CCCC1 (configuration not stated),-14,9,4,-4,-10,52*,55*
Cc1noc(COc2ccc(OCc3nc(C)no3)cc2)n1,4,-2,-24,-4,-11,-6,/
COc1ccccc1C(=O)NCCNc1nc2cc(C)cc(C)c2cc1C#N,-9,-16,9,-1,20,10,/
CCN(CC(=O)Nc1ccc(NC(C)=O)cc1)C(=O)c1ccc(COc2ccccc2)o1,6,-1,13,21,0,-6,/
COc1ccccc1NC(=S)NC1CCCCC1,-4,-4,14,-2,-16,8,/
C=CCN(CC=C)c1ncnc2[nH]ncc12,3,67*,15,32,13,65*,63*
COc1ccc(CNc2nn3c(-c4cccc(C(=O)N(C)C)c4)cnc3s2)cc1,2,81*,23,50*,56*,84*,91*
